Measurements: PubChem BioAssay (Tox21)
Unmarked numbers belong to inactive results. The source made the active and inactive calls. Calls come from the whole dose curve; as a rule, active = well fitted cell-killing curve with a large enough effect in the repeat runs; inconclusive = weak or mixed curves, or effect the other way; inactive = flat fitted curve, though single readings scatter.

Assay: qHTS assay to identify small molecule HDAC inhibitors - cell viability counter screen (AID 1259365); note: nearly all actives have a fitted effect of over 50% in size
Conditions: HCT-116 viability, CellTiter-Glo ATP luminescence, 2 h; series mostly up to 92.4 µM; activity change, negative = cytotoxicity: at the top concentration
Source text: U.S. Tox21 Program National Center for Advancing Translational Sciences [NCATS] NIH Chemical Genomics Center [NCGC] U.S. Environmental Protection Agency [EPA] National Institutes of Environmental Health Sciences [NIEHS] National Toxicology Program [NTP] U.S. Food and Drug Administration [FDA] Tox21 Assay Overview: Histone deacetylases (HDACs) are a group of epigenetic enzymes that regulate gene expression by histone deacetylation. HDACs are capable of introducing epigenetic modifications and such aberrations contribute to the onset and progression of several human diseases, thus making HDACs a popular therapeutic target. For identifying endogenous class I/II HDAC inhibitors a homogenous, luminogenic HDAC I/II cell based assay was used to measure the relative activity of class I and II HDACs from cells. Wild type HCT-116 cells were used to screen Tox21 compound libraries for identifying class I/II HDAC inhibitors.
Tox21 Assay Protocol Summary: HCT-116 cells were dispensed at 1,500 per well in 5uL of culture medium into white solid bottom 1536-well plates (Greiner Bio-One, Monroe, NC) using a Multidrop Combi (Thermo Scientific, Waltham, MA) dispenser. The assay plates were incubated at 37 C and 5% CO2 for an overnight, and then 23nL of compounds dissolved in DMSO and positive control were transferred using a Pintool station (Wako, San Diego, CA). The assay plates were incubated at 37C and 5% CO2 for 2hr. After compound treatment, 4uL of CellTiter-Glo reagent (Promega Corporation, Madison, WI) was added to each well of the assay plates using Flying Reagent Dispenser (FRD, Aurora Discovery, San Diego, CA) and incubated the assay plates at room temperature for 30min. The luminescence signal was quantified using a ViewLux plate reader (Perkin Elmer, Shelton, CT).
% is set by controls: 0 for no effect and ±100 for the full control effect; potency is the fitted concentration of half-maximal effect.

Compared with `O=[N+]([O-])c1ccc(O)cc1C(F)(F)F`, `Cc1ccc(C(=O)O)cc1` is lower in “activity change, negative = cytotoxicity” value: 0.488% for the first, -1.56% for the second.

Compared with `CCC(C)(CCC(C)C)C(=O)[O][Sn]([CH3])([CH3])[O]C(=O)C(C)(CC)CCC(C)C` (stereo not given), `CCC(CC)C(C)CCOC(C)=O` (stereo not given) is lower in “activity change, negative = cytotoxicity” value: 1.46% for the first, -0.0281% for the second.

First: CCC(=O)C(=O)CC
Second: CC(C)OC(=O)C(O)(CC(=O)O)CC(=O)O
The “activity change, negative = cytotoxicity” value of the first is higher: -0.54% for the first, -2.46% for the second.

Compared with `[Cl][Pt-2]([Cl])([Cl])[Cl]`, `ClCCl` is lower in “activity change, negative = cytotoxicity” value: 12.4% for the first, -5.21% for the second.

Compared with `c1cnccn1`, `Cl[Si](Cl)(c1ccccc1)c1ccccc1` is lower in “activity change, negative = cytotoxicity” value: 0.891% for the first, 0.018% for the second.

Going from `CCOC(=O)c1ccc(C2CCC(NC[C@H](O)COc3ccc(O)c(NS(C)(=O)=O)c3)CC2)cc1` (stereo not given in full) to `COCCOc1cc2cc(C(=O)NC3CCN(C(C)C)CC3)n(CC(=O)Nc3ccc(Cl)cn3)c2cn1`, the “activity change, negative = cytotoxicity” value rises from -4.07% to -2.76%.

First: c1ccc(SSc2ccccc2)cc1
Second: CCCC(=O)OCCc1ccccc1
The “activity change, negative = cytotoxicity” value of the first is higher: 13.4% for the first, -0.166% for the second.

Compared with `C=C(C)c1cccc(C(=C)C)c1`, `CCCCNS(=O)(=O)c1ccc(C)cc1` is lower in “activity change, negative = cytotoxicity” value: -0.701% for the first, -2.48% for the second.

First: CCCCCCC1CCCC(=O)O1 (stereo not given)
Second: C=C(C)C(=O)OCCCCCCCCCC
The “activity change, negative = cytotoxicity” value of the first is lower: 0.595% for the first, 9.42% for the second.

Going from `CCCCCCCCCCOC(=O)c1ccccc1C(=O)OCCCCCCCC` to `CCCCC(CC)COC(=O)CCCCC(=O)OCc1ccccc1` (stereo not given), the “activity change, negative = cytotoxicity” value falls from 3.33% to -5.43%.

Compared with `OC[C@@H](O)[C@@H](O)CO`, `Cc1cc(-c2ccc(N=Nc3cc(S(=O)(=O)O)c4ccccc4c3N)c(C)c2)ccc1N=Nc1cc(S(=O)(=O)O)c2ccccc2c1N` is higher in “activity change, negative = cytotoxicity” value: -2.48% for the first, 0.505% for the second.

With `C1CCC(SSC2CCCCC2)CC1` the “activity change, negative = cytotoxicity” value was -0.127%.

First: Cc1cccc(C)c1NC(=O)c1ccc(N)cc1
Second: Cc1ccc(C(C)C)cc2c(C)ccc1-2
The “activity change, negative = cytotoxicity” value of the first is higher: 2.62% [at 42.5 µM] for the first, -7.58% [at 42.5 µM] for the second.

First: Cc1nc(-c2ccc(Cl)cc2)oc1COC(C)(C)C(=O)O
Second: CCC(CC)(CC(=O)Nc1cccc(/C=C/c2nc(C3CCC3)cs2)c1)C(=O)O
The “activity change, negative = cytotoxicity” value of the first is lower: -0.322% [at 42.5 µM] for the first, 7.06% [at 42.5 µM] for the second.

Going from `CC(N=C(NC#N)Nc1ccncc1)C(C)(C)C` (stereo not given) to `Cc1c(C)c2c(c(C)c1OC(=O)c1cccnc1)CC[C@@](C)(CCC[C@H](C)CCC[C@H](C)CCCC(C)C)O2`, the “activity change, negative = cytotoxicity” value falls from 4.59% [at 42.5 µM] to 2.69% [at 42.5 µM].

Compared with `C#C[C@]1(OC(C)=O)CC[C@H]2[C@@H]3CCC4=C[C@@H](OC(C)=O)CC[C@@H]4[C@H]3CC[C@@]21C`, `O=c1[nH]c(=O)n([C@H]2C[C@H](O)[C@@H](CO)O2)cc1F` is higher in “activity change, negative = cytotoxicity” value: -11.8% [at 42.5 µM] for the first, 5.49% [at 42.5 µM] for the second.

Compared with `O=C(O)[C@H](O)[C@@H](O)[C@H](O[C@@H]1O[C@H](CO)[C@H](O)[C@H](O)[C@H]1O)[C@H](O)CO`, `CCCCCCCCCCC[C@@H](C[C@@H]1OC(=O)[C@H]1CCCCCC)OC(=O)[C@H](CC(C)C)NC=O` is higher in “activity change, negative = cytotoxicity” value: -2.28% [at 42.5 µM] for the first, 0.93% [at 42.5 µM] for the second.

First: CN1CCN2c3ccccc3Cc3ccccc3C2C1 (stereo not given)
Second: Cc1c(N)cccc1C(F)(F)F
The “activity change, negative = cytotoxicity” value of the first is lower: -3.09% [at 42.5 µM] for the first, -2.52% [at 42.5 µM] for the second.

In the case of `CC(=O)[C@H]1CC[C@H]2[C@@H]3CCC4=CC(=O)CC[C@]4(C)[C@H]3CC[C@]12C`, the Potency is reported as “inactive”.
With `C#CC1(O)CC[C@H]2[C@@H]3CCC4=CCCC[C@@H]4[C@H]3CC[C@@]21C` (stereo not given in full) the Potency was 29.8 µM (active).
With `CCCCCCCCCCCCCC[N+](C)(C)C` the Potency was “inactive”.

Going from `O=C(O)O` to `CC(C)(C)CC(C)(C)c1ccc(Nc2ccc(C(C)(C)CC(C)(C)C)cc2)cc1`, the activity change, negative = cytotoxicity rises from -4.12% [at 8.39 µM] to 2.64% [at 8.39 µM].
